About 2,000 (36%) of roughly 5,500 compounds were called active. Roughly 18% stayed inconclusive and do not appear here. No stated cut-off is given here; in the data, active means normalized growth mostly below about 0.91 (no sharp cut-off); inconclusive means no clear call, values can overlap the other calls; inactive means mostly above about 0.92. This is one part of the list.
Assay: chemical genetic growth profiling, strain panel (AID 1159580);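 further: tested at 20 µM; growth read once vehicle control cultures reached saturation at 30 °C; 1 = growth at the plate median or of vehicle wells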
Details: S. cerevisiae deletion strains, growth OD

Measured: normalized growth

CC1=C(/C=C/C(C)=C/C=C/C(C)=C/C=C/C=C(C)/C=C/C=C(C)/C=C/C2=C(C)C(=O)CCC2(C)C)C(C)(C)CCC1=O
inactive: locus YAL021C, strain ccr4, stronger effect = lower value 1.02 | locus YAL026C, strain drs2, stronger effect = lower value 0.964 | locus YAL030W, strain snc1, stronger effect = lower value 0.981 | locus YBL061C, strain skt5, stronger effect = lower value 0.981 | locus YBR009C, strain hhf1, stronger effect = lower value 0.941 | locus YBR023C, strain chs3, stronger effect = lower value 0.987 | locus YBR171W, strain sec66, stronger effect = lower value 0.975 | locus YBR231C, strain swc5, stronger effect = lower value 0.982 | locus YBR279W, strain paf1, stronger effect = lower value 0.989 | locus YCL011C, strain gbp2, stronger effect = lower value 0.96 | locus YCL016C, strain dcc1, stronger effect = lower value 1 | locus YCL061C, strain MRC1, stronger effect = lower value 1.01 | locus YCL069W, strain vba3, stronger effect = lower value 0.975 | locus YCR088W, strain abp1, stronger effect = lower value 0.994 | locus YDL005C, strain med2, stronger effect = lower value 0.981 | locus YDL040C, strain nat1, stronger effect = lower value 0.978 | locus YDR001C, strain nth1, stronger effect = lower value 0.986 | locus YDR069C, strain doa4, stronger effect = lower value 0.996 | locus YDR137W, strain rgp1, stronger effect = lower value 1.03 | locus YDR159W, strain sac3, stronger effect = lower value 0.961 | locus YDR195W, strain ref2 0.944 | locus YDR297W, strain sur2, stronger effect = lower value 0.995 | locus YDR334W, strain swr1, stronger effect = lower value 0.982 | locus YDR335W, strain msn5, stronger effect = lower value 0.992 | locus YDR392W, strain spt3, stronger effect = lower value 0.92 | locus YEL003W, strain gim4, stronger effect = lower value 0.979 | locus YEL037C, strain rad23, stronger effect = lower value 0.971 | locus YEL061C, strain CIN8 (second series), stronger effect = lower value 0.979 | locus YER015W, strain faa2, stronger effect = lower value 0.984 | locus YER016W, strain bim1, stronger effect = lower value 1.01 | locus YER111C, strain swi4, stronger effect = lower value 0.963 | locus YER155C, strain BEM2 (second series), stronger effect = lower value 0.973 | locus YFR010W, strain ubp6, stronger effect = lower value 0.971 | locus YGL167C, strain pmr1, stronger effect = lower value 0.978 | locus YGL173C, strain kem1, stronger effect = lower value 0.99 | locus YGL227W, strain vid30, stronger effect = lower value 0.971 | locus YGL240W, strain doc1, stronger effect = lower value 1.01 | locus YGL253W, strain hxk2, stronger effect = lower value 0.963 | locus YHR013C, strain ard1, stronger effect = lower value 0.958 | locus YHR027C, strain rpn1, stronger effect = lower value 0.997 | locus YHR142W, strain chs7, stronger effect = lower value 1.01 | locus YJL092W, strain hpr5, stronger effect = lower value 0.999 | locus YJL095W, strain BCK1 (second series), stronger effect = lower value 1 | locus YJL115W, strain asf1, stronger effect = lower value 0.98 | locus YJL129C, strain trk1, stronger effect = lower value 0.989 | locus YJL154C, strain vps35, stronger effect = lower value 0.975 | locus YJL164C, strain tpk1, stronger effect = lower value 1.02 | locus YJL166W, strain qcr8, stronger effect = lower value 1 | locus YJL187C, strain SWE1, stronger effect = lower value 0.985 | locus YKL160W, strain elf1, stronger effect = lower value 1.07 | locus YKR026C, strain gcn3, stronger effect = lower value 0.977 | locus YKR091W, strain srl3, stronger effect = lower value 0.985 | locus YLL001W, strain dnm1, stronger effect = lower value 0.997 | locus YLL026W, stronger effect = lower value 0.987 | locus YLL041C, strain sdh2, stronger effect = lower value 0.998 | locus YLR027C, strain aat2, stronger effect = lower value 1.01 | locus YLR221C, strain rsa3, stronger effect = lower value 1.01 | locus YLR258W, strain gsy2, stronger effect = lower value 0.982 | locus YLR262C, strain YPT6 (second series), stronger effect = lower value 1.05 | locus YLR320W, strain mms22, stronger effect = lower value 0.99 | locus YLR342W, strain FKS1, stronger effect = lower value 0.983 | locus YLR357W, strain rsc2, stronger effect = lower value 0.966 | locus YLR370C, strain arc18, stronger effect = lower value 0.986 | locus YLR384C, strain iki3, stronger effect = lower value 0.998 | locus YML120C, strain ndi1, stronger effect = lower value 0.996 | locus YMR058W, strain fet3, stronger effect = lower value 0.965 | locus YMR125W, strain sto1, stronger effect = lower value 0.92 | locus YMR129W, stronger effect = lower value 0.975 | locus YMR205C, strain PFK2, stronger effect = lower value 0.937 | locus YMR231W, strain pep5, stronger effect = lower value 0.987 | locus YNL071W, strain lat1, stronger effect = lower value 0.99 | locus YNL209W, strain ssb2, stronger effect = lower value 0.991 | locus YNL248C, strain rpa49, stronger effect = lower value 1.03 | locus YNL322C, strain KRE1 (second series), stronger effect = lower value 0.989 | locus YNR049C, strain mso1, stronger effect = lower value 0.965 | locus YOR001W, strain rrp6, stronger effect = lower value 1.03 | locus YOR070C, strain gyp1, stronger effect = lower value 1.02 | locus YOR080W, strain dia2, stronger effect = lower value 0.993 | locus YOR083W, strain WHI5, stronger effect = lower value 1.05 | locus YOR106W, strain vam3, stronger effect = lower value 0.986 | locus YOR265W, strain rbl2, stronger effect = lower value 1.01 | locus YOR270C, strain vph1, stronger effect = lower value 0.871 | locus YOR290C, strain snf2, stronger effect = lower value 0.934 | locus YPL051W, strain arl3, stronger effect = lower value 1.02 | locus YPL078C, strain atp4, stronger effect = lower value 0.997 | locus YPL106C, strain sse1, stronger effect = lower value 1.01 | locus YPL240C, strain hsp82, stronger effect = lower value 1

Source: PubChem BioAssay AID1159580 (chemical genetic matrix, 2015)
